# Experimental data from PubChem BioAssay AID651957 (The Scripps Research Institute Molecular Screening Center, 2012).
# In all, about 370,000 compounds went through this assay and about 620 (0.17%) were called active.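 The calls were made as follows: active = inhibition above the mean inhibition of all tested compounds plus 3 SD, set per campaign (cut at about 52% in these data); inactive = the rest.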 The sample as a whole holds a higher share of actives than the screen did.
# Molecular target: Nuclear receptor coactivator 2 (Homo sapiens) (UniProt Q15596)
# Assay: inhibition of GAL4-SRC2 driven luciferase reporter, primary screen, SRC2 inhibitor project, cell-based, luminescence (AID 651957);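 also: 0% = DMSO treated cells and 100% = cells given Gossypol at 36 µM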
# Details: HEK293 GAL4-SRC2 luciferase reporter, at 9 µM, stronger effect = higher value
# Sequence of Nuclear receptor coactivator 2 (Homo sapiens) (Q15596 whole entry, looked up, the tested form may be a part): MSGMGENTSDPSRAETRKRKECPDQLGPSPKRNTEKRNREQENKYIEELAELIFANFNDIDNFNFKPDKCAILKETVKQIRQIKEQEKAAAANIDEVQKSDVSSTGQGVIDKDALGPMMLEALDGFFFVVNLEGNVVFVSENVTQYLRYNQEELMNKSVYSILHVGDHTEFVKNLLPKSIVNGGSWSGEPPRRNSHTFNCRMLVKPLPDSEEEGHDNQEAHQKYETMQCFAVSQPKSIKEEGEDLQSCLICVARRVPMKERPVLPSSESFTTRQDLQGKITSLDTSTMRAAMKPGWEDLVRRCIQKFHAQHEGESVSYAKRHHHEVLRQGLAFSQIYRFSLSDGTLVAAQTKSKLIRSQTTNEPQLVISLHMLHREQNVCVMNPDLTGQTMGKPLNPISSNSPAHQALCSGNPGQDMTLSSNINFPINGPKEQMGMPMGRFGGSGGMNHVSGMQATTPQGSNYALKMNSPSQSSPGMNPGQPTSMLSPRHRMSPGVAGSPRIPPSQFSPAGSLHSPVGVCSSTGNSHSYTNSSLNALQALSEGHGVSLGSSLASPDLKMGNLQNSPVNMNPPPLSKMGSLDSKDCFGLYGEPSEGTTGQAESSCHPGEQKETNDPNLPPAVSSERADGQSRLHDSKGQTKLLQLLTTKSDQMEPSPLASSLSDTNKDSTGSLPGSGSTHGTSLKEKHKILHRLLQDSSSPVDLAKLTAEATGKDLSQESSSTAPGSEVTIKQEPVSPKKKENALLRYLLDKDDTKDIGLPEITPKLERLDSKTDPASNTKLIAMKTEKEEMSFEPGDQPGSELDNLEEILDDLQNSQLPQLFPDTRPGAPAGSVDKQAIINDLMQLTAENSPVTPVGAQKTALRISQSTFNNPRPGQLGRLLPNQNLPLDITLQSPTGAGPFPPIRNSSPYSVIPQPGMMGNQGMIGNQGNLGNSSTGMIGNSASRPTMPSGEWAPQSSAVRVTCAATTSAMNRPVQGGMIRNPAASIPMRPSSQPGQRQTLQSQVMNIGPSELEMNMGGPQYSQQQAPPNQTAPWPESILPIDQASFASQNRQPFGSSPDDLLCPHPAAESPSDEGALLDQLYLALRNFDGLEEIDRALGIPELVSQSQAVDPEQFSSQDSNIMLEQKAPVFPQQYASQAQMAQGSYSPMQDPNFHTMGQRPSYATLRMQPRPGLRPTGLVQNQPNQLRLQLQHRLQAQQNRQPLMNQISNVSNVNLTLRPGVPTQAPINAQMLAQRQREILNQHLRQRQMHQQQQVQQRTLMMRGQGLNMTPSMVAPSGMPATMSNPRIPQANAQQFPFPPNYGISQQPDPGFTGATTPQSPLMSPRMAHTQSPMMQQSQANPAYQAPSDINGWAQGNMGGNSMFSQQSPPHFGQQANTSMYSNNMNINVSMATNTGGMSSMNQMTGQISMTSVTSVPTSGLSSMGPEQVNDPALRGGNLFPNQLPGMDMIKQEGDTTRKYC
row,Compound,inhibition
1,O=C(COc1ccc2ccccc2c1)N1CCN(Cc2ccncc2)CC1,9.05% (inactive)
2,COC1C(O)C(C)OC(OC2CCC3(C=O)C(CCC4C3CCC3(C)C(C5=CC(=O)OC5)CCC43O)C2)C1O (stereo not given),55% (active)
3,CCN1CCN(C(=O)Cc2coc3cc(C)cc(C)c23)CC1,-5.27% (inactive)
4,Brc1ccc2c(c1)CNCc1cnnn1-2,-46.2% (inactive)
5,CCC(C)(O)C(=O)OC1C(=O)OC2CC3C(C)=CC(=O)C(O)C3(C)C3C4(O)OCC23C1C(C)C4O (stereo not given),74.8% (active)
6,CC1([N+](=O)[O-])COP(=O)(Nc2ccc(F)cc2)OC1 (stereo not given),-54.9% (inactive)
7,CC(C)n1c(=O)c(C=Nc2ccc(Br)cc2)c(O)n(Cc2ccco2)c1=O,8.44% (inactive)
8,COP(=O)(Sc1ccccc1)C(Cc1ccccc1)NC(=O)OCc1ccccc1 (stereo not given),2.58% (inactive)
9,Cc1ccccc1CCC[C@@H](CC1CCCCC1)CN(C)C(=O)Oc1ccccc1,-0.22% (inactive)
10,C[C@]12CC[C@H](O)C[C@H]1CC[C@@H]1C2CC[C@]2(C)[C@@H](C3=CC(=O)OC3)[C@@H](O)C[C@]12O (stereo not given in full),10.7% (inactive)
